Data as given in paper PMC11624278.

Tests used:
Assay in all cases: cross-link between two proteins; affinity purification or IP with mass spectrometry; cross-linking mass spectrometry
Calreticulin = Calreticulin (UniProt P14211)
Integrin alpha-3 = Integrin alpha-3 (UniProt Q62470)
Integrin alpha-5 = Integrin alpha-5 (UniProt P11688)

Measured: listed as a hit

Chain of UniProt P11688 (P11688 whole entry): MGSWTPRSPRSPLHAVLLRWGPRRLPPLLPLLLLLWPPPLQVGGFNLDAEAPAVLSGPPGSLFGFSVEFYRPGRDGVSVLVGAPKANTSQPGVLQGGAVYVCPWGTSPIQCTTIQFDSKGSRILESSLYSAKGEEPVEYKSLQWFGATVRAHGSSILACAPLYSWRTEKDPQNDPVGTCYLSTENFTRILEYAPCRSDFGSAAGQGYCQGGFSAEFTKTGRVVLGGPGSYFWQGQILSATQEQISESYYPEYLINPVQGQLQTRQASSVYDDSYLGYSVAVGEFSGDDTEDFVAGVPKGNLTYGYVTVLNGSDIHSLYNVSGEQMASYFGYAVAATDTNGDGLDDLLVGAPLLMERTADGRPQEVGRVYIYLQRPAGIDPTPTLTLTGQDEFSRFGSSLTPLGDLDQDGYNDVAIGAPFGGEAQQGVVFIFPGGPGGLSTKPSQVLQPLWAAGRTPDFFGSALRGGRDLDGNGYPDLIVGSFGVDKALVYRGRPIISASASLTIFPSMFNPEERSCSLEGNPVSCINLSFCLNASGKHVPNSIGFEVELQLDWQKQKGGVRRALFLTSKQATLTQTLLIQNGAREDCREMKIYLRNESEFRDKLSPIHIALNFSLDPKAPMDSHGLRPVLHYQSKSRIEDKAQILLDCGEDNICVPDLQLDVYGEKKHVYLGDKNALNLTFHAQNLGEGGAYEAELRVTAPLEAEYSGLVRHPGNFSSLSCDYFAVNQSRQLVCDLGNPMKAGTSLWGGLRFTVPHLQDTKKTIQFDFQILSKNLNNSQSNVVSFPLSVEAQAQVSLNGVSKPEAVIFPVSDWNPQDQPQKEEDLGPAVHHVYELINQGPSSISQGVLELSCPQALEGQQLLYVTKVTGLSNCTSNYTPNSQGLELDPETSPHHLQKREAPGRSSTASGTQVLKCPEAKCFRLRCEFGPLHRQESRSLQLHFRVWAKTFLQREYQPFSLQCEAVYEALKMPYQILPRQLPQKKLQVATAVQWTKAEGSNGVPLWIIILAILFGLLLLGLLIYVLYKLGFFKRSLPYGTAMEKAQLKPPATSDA
Chain of UniProt P14211 (P14211 whole entry): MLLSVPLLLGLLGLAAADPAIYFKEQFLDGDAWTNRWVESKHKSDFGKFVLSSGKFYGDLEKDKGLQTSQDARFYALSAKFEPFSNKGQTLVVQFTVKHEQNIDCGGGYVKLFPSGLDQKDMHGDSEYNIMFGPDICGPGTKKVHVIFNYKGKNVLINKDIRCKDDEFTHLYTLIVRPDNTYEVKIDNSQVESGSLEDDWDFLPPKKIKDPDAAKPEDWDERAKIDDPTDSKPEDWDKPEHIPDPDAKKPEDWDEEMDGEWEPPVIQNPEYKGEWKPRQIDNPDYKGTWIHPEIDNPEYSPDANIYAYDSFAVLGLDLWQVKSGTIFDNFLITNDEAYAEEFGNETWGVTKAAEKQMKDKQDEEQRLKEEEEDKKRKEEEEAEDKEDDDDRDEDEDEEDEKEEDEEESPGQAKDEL
Chain of UniProt Q62470 (Q62470 whole entry): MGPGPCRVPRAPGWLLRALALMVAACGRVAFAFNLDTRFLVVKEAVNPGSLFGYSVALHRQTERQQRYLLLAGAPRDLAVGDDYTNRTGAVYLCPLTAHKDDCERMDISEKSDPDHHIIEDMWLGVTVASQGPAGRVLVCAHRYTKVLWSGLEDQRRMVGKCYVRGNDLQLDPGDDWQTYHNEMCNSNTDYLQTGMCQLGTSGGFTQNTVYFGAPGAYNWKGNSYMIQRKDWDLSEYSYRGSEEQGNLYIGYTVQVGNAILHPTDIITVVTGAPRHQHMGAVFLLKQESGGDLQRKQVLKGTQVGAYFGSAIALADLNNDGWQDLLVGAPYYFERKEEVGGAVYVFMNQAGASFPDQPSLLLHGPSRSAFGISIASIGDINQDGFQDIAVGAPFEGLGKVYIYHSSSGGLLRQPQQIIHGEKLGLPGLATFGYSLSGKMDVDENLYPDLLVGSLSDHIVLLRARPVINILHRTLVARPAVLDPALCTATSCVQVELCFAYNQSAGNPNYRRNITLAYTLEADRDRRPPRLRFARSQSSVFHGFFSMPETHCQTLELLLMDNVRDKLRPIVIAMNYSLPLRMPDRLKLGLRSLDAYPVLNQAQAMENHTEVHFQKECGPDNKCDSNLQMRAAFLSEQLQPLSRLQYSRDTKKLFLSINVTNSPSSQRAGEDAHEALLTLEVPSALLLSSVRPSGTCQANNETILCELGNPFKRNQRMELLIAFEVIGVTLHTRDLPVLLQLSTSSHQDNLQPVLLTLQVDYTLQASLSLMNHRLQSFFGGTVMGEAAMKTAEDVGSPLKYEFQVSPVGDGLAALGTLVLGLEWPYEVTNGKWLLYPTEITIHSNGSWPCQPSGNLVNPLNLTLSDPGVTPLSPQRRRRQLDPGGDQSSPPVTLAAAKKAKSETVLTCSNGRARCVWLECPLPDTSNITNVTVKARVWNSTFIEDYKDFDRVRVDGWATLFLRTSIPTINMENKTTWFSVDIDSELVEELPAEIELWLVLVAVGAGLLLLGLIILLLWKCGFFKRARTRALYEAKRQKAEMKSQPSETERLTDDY

Integrin beta-1, P09055
yes: all assays above
